PubChem BioAssay AID1159580 (chemical genetic matrix, 2015)
About 2,000 (36%) of roughly 5,500 compounds were called active. Roughly 18% stayed inconclusive and do not appear here. Rule as the data show it: active = normalized growth mostly below about 0.91 (no sharp cut-off); inconclusive = no clear call, values can overlap the other calls; inactive = mostly above about 0.92. The list shows a part of the results.

Assay: chemical genetic growth profiling, strain panel (AID 1159580);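 also: tested at 20 µM; growth read once vehicle control cultures reached saturation at 30 °C; 1 = growth at the plate median or of vehicle wells; lower values mean less growth of the strain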
Conditions: growth OD

Measured: normalized growth

CC(=O)NC(C(=O)O)C(C)(C)SN=O (centres undefined)
inactive: S. cerevisiae deletion strains, locus YJR043C, strain POL32, active compounds read low 0.995 | S. cerevisiae deletion strains, locus YJR075W, strain HOC1, active compounds read low 1.03 | S. cerevisiae deletion strains, locus YKL009W, strain mrt4, active compounds read low 0.957 | S. cerevisiae deletion strains, locus YKL068W, active compounds read low 0.99 | S. cerevisiae deletion strains, locus YKL085W, strain MDH1 (second series), active compounds read low 0.987 | S. cerevisiae deletion strains, locus YKL085W, strain MDH1, active compounds read low 0.987 | S. cerevisiae deletion strains, locus YKL160W, strain elf1, active compounds read low 0.996 | S. cerevisiae deletion strains, locus YKL190W, strain CNB1, active compounds read low 1.01 | S. cerevisiae deletion strains, locus YKR001C, strain vps1, active compounds read low 1 | S. cerevisiae deletion strains, locus YKR026C, strain gcn3, active compounds read low 0.989 | S. cerevisiae deletion strains, locus YKR091W, strain srl3, active compounds read low 0.986 | S. cerevisiae deletion strains, locus YLL001W, strain dnm1, active compounds read low 1 | S. cerevisiae deletion strains, locus YLL026W, active compounds read low 1 | S. cerevisiae deletion strains, locus YLL041C, strain sdh2, active compounds read low 0.99 | S. cerevisiae deletion strains, locus YLR027C, strain aat2, active compounds read low 1 | S. cerevisiae deletion strains, locus YLR039C, strain RIC1, active compounds read low 1 | S. cerevisiae deletion strains, locus YLR058C, strain SHM2, active compounds read low 1.01 | S. cerevisiae deletion strains, locus YLR102C, strain apc9, active compounds read low 0.993 | S. cerevisiae deletion strains, locus YLR221C, strain rsa3, active compounds read low 1 | S. cerevisiae deletion strains, locus YLR258W, strain gsy2, active compounds read low 0.994 | S. cerevisiae deletion strains, locus YLR262C, strain YPT6 (second series), active compounds read low 1.02 | S. cerevisiae deletion strains, locus YLR262C, strain YPT6, active compounds read low 1.01 | S. cerevisiae deletion strains, locus YLR268W, strain sec22, active compounds read low 1 | S. cerevisiae deletion strains, locus YLR320W, strain mms22, active compounds read low 0.972 | S. cerevisiae deletion strains, locus YLR330W, strain CHS5, active compounds read low 0.994 | S. cerevisiae deletion strains, locus YLR342W, strain FKS1 (second series), active compounds read low 1.01 | S. cerevisiae deletion strains, locus YLR342W, strain FKS1, active compounds read low 1.01 | S. cerevisiae deletion strains, locus YLR357W, strain rsc2, active compounds read low 0.989 | S. cerevisiae deletion strains, locus YLR370C, strain arc18, active compounds read low 0.991 | S. cerevisiae deletion strains, locus YLR371W, strain rom2, active compounds read low 0.984 | S. cerevisiae deletion strains, locus YLR384C, strain iki3, active compounds read low 0.974 | S. cerevisiae deletion strains, locus YLR418C, strain cdc73, active compounds read low 1.06 | S. cerevisiae deletion strains, locus YML016C, strain PPZ1, active compounds read low 1.01 | S. cerevisiae deletion strains, locus YML032C, strain rad52, active compounds read low 0.979 | S. cerevisiae deletion strains, locus YML120C, strain ndi1, active compounds read low 1 | S. cerevisiae deletion strains, locus YML124C, strain tub3, active compounds read low 0.993 | S. cerevisiae deletion strains, locus YMR058W, strain fet3, active compounds read low 0.993 | S. cerevisiae deletion strains, locus YMR078C, strain ctf18, active compounds read low 0.982 | S. cerevisiae deletion strains, locus YMR125W, strain sto1, active compounds read low 0.98 | S. cerevisiae deletion strains, locus YMR129W, active compounds read low 0.993 | S. cerevisiae deletion strains, locus YMR205C, strain PFK2, active compounds read low 1.01 | S. cerevisiae deletion strains, locus YMR223W, strain ubp8, active compounds read low 0.995 | S. cerevisiae deletion strains, locus YMR231W, strain pep5, active compounds read low 0.979 | S. cerevisiae deletion strains, locus YMR263W, strain SAP30, active compounds read low 1.03 | S. cerevisiae deletion strains, locus YMR307W, strain GAS1, active compounds read low 0.995 | S. cerevisiae deletion strains, locus YNL067W, strain RPL9B, active compounds read low 1.02 | S. cerevisiae deletion strains, locus YNL071W, strain lat1, active compounds read low 0.989 | S. cerevisiae deletion strains, locus YNL128W, strain TEP1, active compounds read low 1.03 | S. cerevisiae deletion strains, locus YNL153C, strain GIM3, active compounds read low 1.01 | S. cerevisiae deletion strains, locus YNL209W, strain ssb2, active compounds read low 0.993 | S. cerevisiae deletion strains, locus YNL233W, strain BNI4, active compounds read low 1.01 | S. cerevisiae deletion strains, locus YNL248C, strain rpa49, active compounds read low 0.994 | S. cerevisiae deletion strains, locus YNL250W, strain rad50, active compounds read low 0.989 | S. cerevisiae deletion strains, locus YNL271C, strain bni1, active compounds read low 1 | S. cerevisiae deletion strains, locus YNL298W, strain CLA4, active compounds read low 0.983 | S. cerevisiae deletion strains, locus YNL307C, strain MCK1, active compounds read low 1.01 | S. cerevisiae deletion strains, locus YNL322C, strain KRE1 (second series), active compounds read low 0.997 | S. cerevisiae deletion strains, locus YNL322C, strain KRE1, active compounds read low 1.01 | S. cerevisiae deletion strains, locus YNR049C, strain mso1, active compounds read low 0.981 | S. cerevisiae deletion strains, locus YNR052C, strain pop2, active compounds read low 0.991 | S. cerevisiae deletion strains, locus YOL006C, strain TOP1, active compounds read low 1.09 | S. cerevisiae deletion strains, locus YOL012C, strain htz1 0.758 | S. cerevisiae deletion strains, locus YOL147C, strain pex11, active compounds read low 0.995 | S. cerevisiae deletion strains, locus YOR001W, strain rrp6, active compounds read low 0.971 | S. cerevisiae deletion strains, locus YOR061W, strain CKA2, active compounds read low 1.01 | S. cerevisiae deletion strains, locus YOR069W, strain VPS5, active compounds read low 1 | S. cerevisiae deletion strains, locus YOR070C, strain gyp1, active compounds read low 0.979 | S. cerevisiae deletion strains, locus YOR080W, strain dia2, active compounds read low 0.994 | S. cerevisiae deletion strains, locus YOR083W, strain WHI5, active compounds read low 1 | S. cerevisiae deletion strains, locus YOR106W, strain vam3, active compounds read low 0.999 | S. cerevisiae deletion strains, locus YOR136W, strain idh2, active compounds read low 0.984 | S. cerevisiae deletion strains, locus YOR144C, strain elg1, active compounds read low 0.989 | S. cerevisiae deletion strains, locus YOR184W, strain ser1, active compounds read low 0.978 | S. cerevisiae deletion strains, locus YOR265W, strain rbl2, active compounds read low 0.991 | S. cerevisiae deletion strains, locus YOR270C, strain vph1, active compounds read low 0.982 | S. cerevisiae deletion strains, locus YOR290C, strain snf2, active compounds read low 0.981 | S. cerevisiae deletion strains, locus YOR316C, strain cot1, active compounds read low 0.989 | S. cerevisiae deletion strains, locus YPL051W, strain arl3, active compounds read low 0.987 | S. cerevisiae deletion strains, locus YPL055C, strain LGE1, active compounds read low 1.04 | S. cerevisiae deletion strains, locus YPL078C, strain atp4, active compounds read low 0.988 | S. cerevisiae deletion strains, locus YPL106C, strain sse1, active compounds read low 0.97 | S. cerevisiae deletion strains, locus YPL240C, strain hsp82, active compounds read low 0.999 | S. cerevisiae deletion strains, locus YPL241C, strain CIN2, active compounds read low 1.01 | S. cerevisiae deletion strains, locus YPR119W, strain clb2, active compounds read low 0.998 | S. cerevisiae deletion strains, locus YPR141C, strain kar3, active compounds read low 0.995 | S. cerevisiae deletion strains, locus YPR163C, strain tif3, active compounds read low 0.986 | S. cerevisiae deletion strains, locus YPR167C, strain met16, active compounds read low 1 | S. cerevisiae deletion strains, strain wtn01, active compounds read low 1.01 | S. cerevisiae strains, strain wild type, active compounds read low 0.999
